# Laboratory results as given in PubChem BioAssay AID1159580 (chemical genetic matrix, 2015).
# Out of some 5,500 compounds screened, about 2,000 (36%) were called active. Not shown: some 18% with an inconclusive outcome. This is one part of the list. A number with no mark means an inactive call. Rule as the data show it: active = normalized growth mostly below about 0.91 (no sharp cut-off); inconclusive = no clear call, values can overlap the other calls; inactive = mostly above about 0.92.
# Test: chemical genetic growth profiling, strain panel (AID 1159580);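 also: tested at 20 µM; growth read once vehicle control cultures reached saturation at 30 °C; 1 = growth at the plate median or of vehicle wells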
# Conditions: S. cerevisiae deletion strains, growth OD
# [1] = locus YHR030C, strain SLT2, stronger effect = lower value
compound,measurement,setting,value
Cc1onc(-c2ccccc2)c1-c1nc(CSc2ccc(C(F)(F)F)cn2)no1,normalized growth,"locus YAL013W, strain DEP1, stronger effect = lower value",1.03
same,normalized growth,"locus YBR229C, strain ROT2, stronger effect = lower value",0.973
same,normalized growth,"locus YCL061C, strain MRC1, stronger effect = lower value",0.991
same,normalized growth,"locus YDL101C, strain DUN1, stronger effect = lower value",0.968
same,normalized growth,"locus YDR150W, strain NUM1, stronger effect = lower value",1.02
same,normalized growth,"locus YEL061C, strain CIN8, stronger effect = lower value",0.975
same,normalized growth,"locus YGR078C, strain PAC10, stronger effect = lower value",1
same,normalized growth,[1],0.818
same,normalized growth,"locus YHR087W, strain rtc3, stronger effect = lower value",0.984
same,normalized growth,"locus YJL187C, strain SWE1, stronger effect = lower value",0.977
same,normalized growth,"locus YJR043C, strain POL32, stronger effect = lower value",0.957
same,normalized growth,"locus YJR075W, strain HOC1, stronger effect = lower value",0.995
same,normalized growth,"locus YLR039C, strain RIC1, stronger effect = lower value",0.947
same,normalized growth,"locus YLR058C, strain SHM2 (second series), stronger effect = lower value",0.957
same,normalized growth,"locus YLR085C, strain ARP6, stronger effect = lower value",1.06
same,normalized growth,"locus YLR262C, strain YPT6, stronger effect = lower value",0.93
same,normalized growth,"locus YML094W, strain GIM5, stronger effect = lower value",1.02
same,normalized growth,"locus YMR219W, strain ESC1, stronger effect = lower value",0.975
same,normalized growth,"locus YMR263W, strain SAP30, stronger effect = lower value",0.971
same,normalized growth,"locus YMR307W, strain GAS1, stronger effect = lower value",1.02
same,normalized growth,"locus YNL153C, strain GIM3, stronger effect = lower value",1.02
same,normalized growth,"locus YNL298W, strain CLA4 (second series), stronger effect = lower value",1.02
same,normalized growth,"locus YNL322C, strain KRE1, stronger effect = lower value",0.964
same,normalized growth,"locus YNR030W, strain Alg12, stronger effect = lower value",1.01
same,normalized growth,"locus YOL006C, strain TOP1, stronger effect = lower value",0.946
same,normalized growth,"locus YPL055C, strain LGE1, stronger effect = lower value",1.06
same,normalized growth,"locus YPL241C, strain CIN2, stronger effect = lower value",0.93
same,normalized growth,"locus YPR135W, strain CTF4, stronger effect = lower value",1.33
Cc1onc(-c2ccccc2)c1C(=O)Sc1ccc(C(F)(F)F)cn1,normalized growth,"locus YAR019C, strain CDC15, stronger effect = lower value",0.941
same,normalized growth,"locus YBL105C, strain PKC1, stronger effect = lower value",0.961
same,normalized growth,"locus YBR135W, strain CKS1, stronger effect = lower value",0.965
same,normalized growth,"locus YBR136W, strain MEC1, stronger effect = lower value",0.955
same,normalized growth,"locus YBR160W, strain CDC28, stronger effect = lower value",0.967
same,normalized growth,"locus YDL017W, strain CDC7, stronger effect = lower value",0.967
same,normalized growth,"locus YDL028C, strain MPS1, stronger effect = lower value",0.958
same,normalized growth,"locus YDL108W, strain KIN28, stronger effect = lower value",0.974
same,normalized growth,"locus YDL132W, strain cdc53, stronger effect = lower value",0.951
same,normalized growth,"locus YDL214C, strain PRR2, stronger effect = lower value",0.217 (active)
same,normalized growth,"locus YDR052C, strain DBF4, stronger effect = lower value",0.977
same,normalized growth,"locus YDR054C, strain cdc34, stronger effect = lower value",0.937
same,normalized growth,"locus YDR226W, strain ADK1, stronger effect = lower value",0.963
same,normalized growth,"locus YDR477W, strain SNF1, stronger effect = lower value",0.187 (active)
same,normalized growth,"locus YER123W, strain YCK3, stronger effect = lower value",0.465 (active)
same,normalized growth,"locus YER133W, strain GLC7, stronger effect = lower value",0.249 (active)
same,normalized growth,"locus YFL009W, strain cdc4, stronger effect = lower value",0.951
same,normalized growth,"locus YFL029C, strain CAK1, stronger effect = lower value",0.949
same,normalized growth,"locus YFR003C, strain YPI1, stronger effect = lower value",0.971
same,normalized growth,"locus YFR019W, strain FAB1, stronger effect = lower value",0.739 (active)
same,normalized growth,"locus YFR028C, strain CDC14, stronger effect = lower value",0.968
same,normalized growth,"locus YGR040W, strain KSS1, stronger effect = lower value",0.227 (active)
same,normalized growth,"locus YGR052W, strain FMP48, stronger effect = lower value",0.242 (active)
same,normalized growth,"locus YGR092W, strain DBF2, stronger effect = lower value",0.799
same,normalized growth,[1],0.317 (active)
same,normalized growth,"locus YHR079C, strain IRE1, stronger effect = lower value",0.712
same,normalized growth,"locus YHR082C, strain KSP1, stronger effect = lower value",0.256 (active)
same,normalized growth,"locus YHR205W, strain SCH9, stronger effect = lower value",0.343 (active)
same,normalized growth,"locus YIL147C, strain SLN1, stronger effect = lower value",0.955
same,normalized growth,"locus YJL095W, strain BCK1, stronger effect = lower value",0.424 (active)
same,normalized growth,"locus YJR016C, strain ILV3, stronger effect = lower value",0.973
same,normalized growth,"locus YJR066W, strain TOR1 (second series), stronger effect = lower value",0.343 (active)
same,normalized growth,"locus YJR066W, strain TOR1, stronger effect = lower value",0.283 (active)
same,normalized growth,"locus YKL048C, strain ELM1, stronger effect = lower value",0.933
same,normalized growth,"locus YKL101W, strain HSL1, stronger effect = lower value",0.817
same,normalized growth,"locus YKL193C, strain SDS22, stronger effect = lower value",0.952
same,normalized growth,"locus YKL203C, strain TOR2, stronger effect = lower value",0.53 (active)
same,normalized growth,"locus YLR113W, strain HOG1, stronger effect = lower value",0.184 (active)
same,normalized growth,"locus YLR133W, strain CKI1, stronger effect = lower value",0.749
same,normalized growth,"locus YML070W, strain DAK1, stronger effect = lower value",0.587 (active)
same,normalized growth,"locus YMR001C, strain CDC5, stronger effect = lower value",0.952
same,normalized growth,"locus YMR205C, strain PFK2 (second series), stronger effect = lower value",0.882
same,normalized growth,"locus YMR277W, strain FCP1, stronger effect = lower value",0.943
same,normalized growth,"locus YNL006W, strain LST8, stronger effect = lower value",0.979
same,normalized growth,"locus YNL020C, strain ARK1, stronger effect = lower value",0.874
same,normalized growth,"locus YNL161W, strain CBK1, stronger effect = lower value",0.951
same,normalized growth,"locus YNL183C, strain NPR1, stronger effect = lower value",0.106 (active)
same,normalized growth,"locus YNL207W, strain RIO2, stronger effect = lower value",0.961
same,normalized growth,"locus YNL222W, strain SSU72, stronger effect = lower value",0.918
same,normalized growth,"locus YNL307C, strain MCK1 (second series), stronger effect = lower value",0.683
same,normalized growth,"locus YOL078W, strain AVO1, stronger effect = lower value",0.948
same,normalized growth,"locus YOL136C, strain PFK27, stronger effect = lower value",0.583 (active)
same,normalized growth,"locus YOR061W, strain CKA2, stronger effect = lower value",0.765
same,normalized growth,"locus YOR119C, strain RIO1, stronger effect = lower value",0.471 (active)
same,normalized growth,"locus YOR231W, strain MKK1, stronger effect = lower value",0.732
same,normalized growth,"locus YOR329C, strain SCD5, stronger effect = lower value",0.96
same,normalized growth,"locus YPL153C, strain RAD53, stronger effect = lower value",0.661
same,normalized growth,"locus YPL209C, strain IPL1, stronger effect = lower value",0.961
same,normalized growth,"locus YPL256C, strain CLN2, stronger effect = lower value",0.209 (active)
same,normalized growth,"locus YPR025C, strain CCL1, stronger effect = lower value",0.954
same,normalized growth,"locus YPR106W, strain ISR1, stronger effect = lower value",0.939
same,normalized growth,"locus YPR111W, strain DBF20, stronger effect = lower value",0.946
same,normalized growth,"strain NNK1, stronger effect = lower value",0.963
same,normalized growth,"strain TSCII, stronger effect = lower value",0.937
